This is one part of a sample in which hits are shown more often than they occur.
HDAC3 inhib = HDAC3 deacetylase inhibitors, primary screen, biochemical, fluorescence, cell-free homogeneous; recombinant HDAC3, fluorogenic peptide/trypsin coupled; inhibition, % at 8.3 µM; actives 0.15% (n = 320,000); AID 2718, 2010; in the data active = inhibition above about 26%, passing the limit was not always enough
ALR H2O2 inh = inhibitors of human ALR sulfhydryl oxidase, primary screen, biochemical, H2O2 detection, HRP-luminol luminescence, single point; AID 485317, 2010; actives 3.8% (n = 290,000); purified ALR, DTT oxidation; inhibition, % (no concentration beside the values);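 active = mean replicate inhibition above about 79%, with every replicate also reaching it, limit read from the data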
NPR2 activator = human GC-B receptor activators, primary screen, HEK293 GC-B cells, cGMP TR-FRET, EC30 CNP; 0% at EC30 CNP, 100% saturating CNP; AID 1920062, 2024; actives 0.11% (n = 370,000); Atrial natriuretic peptide receptor 2 (Homo sapiens), P20594; activation, % at 10 µM;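 active = activation at 10 µM reaching about 35% in either raw or pattern-adjusted values, limit read from the data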
NPR1 activator = GC-A stimulated cGMP production enhancers – HEK293 GC-A cells, cGMP TR-FRET, EC30 ANP, primary screen; activation, % at 10 µM; actives 0.14% (n = 370,000); 0% at EC30 ANP, 100% saturating ANP; Atrial natriuretic peptide receptor 1 (Homo sapiens), P16066; AID 1671463, 2021; in the data active = activation above about 40%
Numbers without * were called inactive; ? = inconclusive; / = no result given.

SMILES	HDAC3 inhib	ALR H2O2 inh	NPR2 activator	NPR1 activator
COc1ccc(/C=C(/C(=O)c2ccc(Cl)cc2Cl)n2cncn2)cc1	?	95*	-7	-7
COc1cc(NC(=O)CSc2ccccc2)c(C(=O)O)cc1OC	-3	-1	-5	3
Nc1nn(-c2ccccc2)c(N)c1N=Nc1ccc2c(c1)OCO2	3	95*	0	-4
Cc1ccc(CNC(=O)CNC(=O)c2ccc(C(C)(C)C)cc2)n1C	5	/	-1	2
CN(CCCOC(=O)c1cc2ccccc2o1)C1CN(Cc2cn(Cc3ccccc3Cl)nn2)S(=O)(=O)C1 (centres undefined)	/	/	-3	-1
COCOCCn1cc(CN2CCS(=O)(=O)N(Cc3ccc(-c4ccncc4)cc3)C(C(C)C)C2=O)nn1 (centres undefined)	/	/	0	-2
COc1ccc(-c2csc(NC(=O)CSc3nc(C)cs3)n2)cc1	-4	-6	-3	1
CC1CCC(C(C)C)C2=C1C(C#N)(C#N)C(C#N)(C#N)C(c1ccccc1)N2 (centres undefined)	7	94*	-4	-2
COc1ccc(-c2cn[nH]c2N)cc1	1	91*	-2	-1
Cc1cc(-c2n[nH]c(=S)n2Cc2ccco2)nn1C	-2	6	0	6
Cc1c(C(=O)N2CCN(S(=O)(=O)c3ccccc3)CC2)oc2ccc(Br)cc12	/	/	-3	-2
COc1cccc(NC(=O)N2CCN(c3cccc(C)c3)C(C)C2)c1 (centres undefined)	-1	99*	3	0
O=C(CSc1nnc(-c2ccco2)o1)c1ccc[nH]1	0	98*	6	0
OC(c1ccc(CN2CCCCC2)cc1)c1ncc(-c2ccccc2)[nH]1 (centres undefined)	/	/	-1	1
COc1ccccc1C(=O)Nc1cccc(Oc2c(F)c(F)c(F)c(F)c2F)c1	0	-7	-3	-13
O=C(CCc1ccc(O)c(O)c1)NNC(=S)Nc1ccc(Br)cc1Cl	-3	99*	3	3
COc1cc(OC)cc(C(=O)Nc2ccc(C(=O)Nc3ccccc3OC)cc2)c1	4	/	3	-2
Cc1cccc(N2C(=O)C(O)=C(C(=O)c3cccs3)C2c2cccc(Oc3ccccc3)c2)n1 (centres undefined)	-2	98*	0	2
Cc1cc(Cc2ccc(N)c(C)c2)ccc1N	-2	81*	9	-1
O=C(CSc1nc2ncc(Cl)cc2[nH]1)N1CCC(Cc2ccccc2)CC1	0	-6	-2	-6
CN(CCO)c1ccc(C(C(=O)c2ccccc2)c2ccc(N(C)CCO)cc2)cc1	4	91*	4	1
c1cn2c(NC3CCCC3)c(-c3ccc(N4CCOCC4)cc3)nc2cn1	3	99*	6	17
O=C(Nc1ccc(Cl)c(Cl)c1)Nc1nnc(CSc2ccccc2)s1	1	0	9	12
O=C(N[C@H](Cc1ccccc1)C(=O)N1CCN(CC(=O)N2CCCC2)CC1)[C@H]1O[C@@H](n2ccc(=O)[nH]c2=O)[C@H](O)[C@@H]1O	/	/	0	0
CCCc1nn(C)c2c(=O)[nH]c(-c3cc(S(=O)(=O)Nc4ccc(NC(C)=O)cc4)ccc3OCC)nc12	-2	-4	55*	41*
SMILES	HDAC3 inhib	ALR H2O2 inh	NPR2 activator	NPR1 activator
O=C(O)c1cccc(-n2c(/C=C/c3ccc([N+](=O)[O-])cc3)nc3ccccc3c2=O)c1	1	17	-5	-3
CC(C)(C)OC(=O)NCCCCCNC(=O)c1[nH]cnc1C(=O)Nc1cc(Br)ccc1F	/	/	-9	-5
CS(=O)(=O)c1ccc(Sc2nc3ccccc3s2)c([N+](=O)[O-])c1	7	3	/	/
CCN(CC)C1=C(Cl)C(=O)C(Cl)C12OCCO2 (centres undefined)	3	-3	4	5
Cc1oc(-c2ccccc2Cl)nc1CS(=O)(=O)CC(=O)NCCc1ccccc1	10	70	-2	-7
O=C(c1ccc(NS(=O)(=O)c2ccc3[nH]c(=O)[nH]c3c2)cc1)N1CCN(c2ccccc2O)CC1	8	98*	2	4
CCCC(=O)OCCNc1cc(Sc2nccn2C)c2nonc2c1[N+](=O)[O-]	8	97*	7	20
COc1cnc(-c2ccccn2)nc1Oc1cccc(Cl)c1	-7	95*	-2	6
CN1CCN(C(=O)/C=C\c2ccc(Cl)cc2)CC1	6	1	4	-4
Cc1cc(C)c(S(=O)(=O)N2CCOC2CNC(=O)C(=O)NCCN(C)C)c(C)c1 (centres undefined)	0	-1	0	2
COc1ccc(S[C@]2(C(=O)N3CCCC3)CC(=O)N(C(=O)Nc3ccc(C)c(Cl)c3)[C@@H]2c2ccc(OC)cc2)cc1	/	/	15	0
CN(C)CCC(=O)c1ccc2c(c1)OCO2	0	12	-14	20
CCCCc1ccc(NC(=O)CSc2nc(=O)n(CCN(C)C)c3c2CCC3)cc1	4	98*	-2	1
COc1ccc(/C=C2\CCCC(C(=O)C(F)(F)F)=C2O)cc1	8	20	-1	6
CS(=O)(=O)c1ccc(N)c(SSc2cc(S(C)(=O)=O)ccc2N)c1	11	99*	0	2
C=CCN(CC#CC1=CCCCC1)Cc1ccccc1	/	/	1	2
C#CCOc1ccccc1C(N)=O	-1	-17	-1	-1
CCCc1nn(C(=O)c2ccccc2)c2c1C(=O)CC(C)(C)C2	72*	58	2	-1
CCN(CCCNC(=O)Cn1cc2c(n1)CCCC2)c1cccc(C)c1	-1	99*	-6	-11
COc1ccc(/C=N/NC(=O)C(=O)N2CCCCCC2)cc1	2	-1	8	-4
CN(C)S(=O)(=O)c1cc(NC(=O)CN2CCN(c3ccccc3O)CC2)ccc1Cl	-10	98*	-4	-3
O=C(NCC(c1ccco1)N1CCc2ccccc21)c1ccccc1Cl (centres undefined)	10	98*	-8	-6
COc1ccc(-n2ccnc(SCC(=O)NCc3ccc(C)cc3)c2=O)cc1Cl	3	98*	-3	2
N#CC1=C(N)SC(N)=C(C#N)C1c1ccc(C(F)(F)F)cc1	10	69	/	/
O=C(CSc1ncc(-c2ccccc2)[nH]1)Nc1ccccc1	2	99*	/	/
